# PubChem BioAssay (Tox21)
# Inconclusive results are not listed. A call without a number means that no potency is given here. Active and inactive are the calls of the source. The call rests on the fitted dose curve; in most records, active means well fitted cell-killing curve with a large enough effect in the repeat runs; inconclusive means weak or mixed curves, or effect the other way; inactive means flat fitted curve, though single readings scatter.
# What was measured:
# [1] = cAMP Responsive Elements (CRE) small molecule antagonists, cell-based qHTS assay: qHTS cell viability counter screen (AID 2060913); further: nearly all actives have a fitted effect of over 40% in size
# Outline: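 Cytotoxicity read in the same wells as the CRE-bla HEK293T antagonist assay: after 3 h compound with 0.25 uM NKH477 final and 2 h beta-lactamase substrate, CellTiter-Glo luminescence measured.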
# [2] = cAMP Responsive Elements (CRE) small molecule agonists, cell-based qHTS assay: qHTS cell viability counter screen (AID 2060914);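 further: viability read after 3 h of compound exposure; nearly all actives have a fitted effect of over 50% in size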
# Outline: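 CRE-bla HEK 293T cells, plated 18 h at 37 °C, were exposed to compounds for 3 h at 37 °C/5% CO2. Viability was then measured in the same wells by CellTiter-Glo luminescence after 30 min at room temperature.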
Structure (SMILES),Potency [1],Potency [2]
O=C1O[C@H](CO)[C@@H](O)[C@H](O)[C@H]1O,inactive,inactive
COCCO,inactive,inactive
OCCN1CN(CCO)CN(CCO)C1,inactive,inactive
O=C(O)CNc1ccccc1,inactive,inactive
CCOc1ccc(O)cc1,inactive,inactive
C=COCCCCO,inactive,inactive
NCCN1CCOCC1,inactive,inactive
Cc1ccccc1OCC(O)CO (stereo not given),inactive,inactive
C=CC[N+]1([C@H]2C[C@H]3[C@@H]4CC[C@H]5C[C@H](OC(C)=O)[C@@H](N6CCCCC6)C[C@]5(C)[C@H]4CC[C@]3(C)[C@H]2OC(=O)CC)CCCCC1,inactive,inactive
Cc1ccccc1C(OCCN(C)C)c1ccccc1 (stereo not given),inactive,inactive
CO[C@@H]1[C@H](OC(=O)/C=C/C=C/C=C/C=C/C(=O)O)CC[C@]2(CO2)[C@H]1[C@@]1(C)O[C@@H]1CC=C(C)C,inactive,inactive
CCCCCCCCOc1ccc(C(=O)O)cc1,inactive,inactive
CCN(CC)c1ccc(C(=O)c2ccccc2C(=O)O)c(O)c1,inactive,inactive
CCCCC/C=C\CCC=O,inactive,inactive
O=C(O)CCCCC(=O)O,inactive,inactive
Nc1nnc(-c2ccc([N+](=O)[O-])o2)o1,inactive,inactive
C=CC(C)(C)CC(=O)OC,inactive,inactive
CCCCCCCC/C=C\CCCCCCCCO,inactive,inactive
CCCCCCCCCCCCI,inactive,inactive
O=C(c1ccc(OCCN2CCCCC2)cc1)c1c(-c2ccc(O)cc2)sc2cc(O)ccc12,inactive,inactive
